Compound activity from PubChem.
TEAD-YAP block: TEAD-YAP interaction inhibition. AID 1259422. inhibition, % at 9.12 µM. HEK-TIYL cells, TEAD-Gal4/YAP UAS-luciferase luminescence. 640,000 compounds, 1.4% hits; in the data active = inhibition above about 32%
FBW7 activator: activators of human E3 ligase FBW7; AlphaScreen FBW7–phospho-cyclin E peptide binding, activator screen; normalized activity (activation), % at 26.1 µM; 650,000 compounds, 0.13% hits; AID 1259310; in the data active = normalized activity above about 1.9%;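 also: purified mutant Fbw7 with reduced substrate affinity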
MITF primary: inhibitors of human MITF | 650,000 compounds, 0.91% hits | inhibition, % at 2.6 µM | O75030 | AID 1259374 | AlphaScreen MITF homodimerization, bead proximity signal; in the data active = inhibition above about 50%
GPR151 ag: activates the human receptor GPR151; Q8TDV0; activation, % at 11.2 µM; 650,000 compounds, 1% hits; PathHunter beta-arrestin GPR151 cells, luminescence; in the data active = activation above about 4.9%
GPR151 conf act: human GPR151 activation, confirmation screen; GPR151 PathHunter beta-arrestin cells, luminescence, 90 min; % of EA-reagent control over plate median; AID 1508609; shares compounds with GPR151 ag; 6,700 tested, under 10 active; activation, % at 11.2 µM;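 active = mean percent activation across replicates above the confirmation screen cutoff of 4.91%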
GPR119 ag: GPR119 activation, counter-screen for GPR151 activators; activation, % at 11.2 µM; 6,700 compounds, 0.3% hits; shares compounds with GPR151 ag; GPR119 PathHunter beta-arrestin cells, luminescence, 90 min; 0 = compound-well median, 100 = enzyme-acceptor control;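 active = mean percent activation in the counterscreen above 29.09%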;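 also: counterscreen on off-target GPR119 to flag nonselective hits from the GPR151 activator screen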
Target sequence (Q8TDV5 whole entry, looked up): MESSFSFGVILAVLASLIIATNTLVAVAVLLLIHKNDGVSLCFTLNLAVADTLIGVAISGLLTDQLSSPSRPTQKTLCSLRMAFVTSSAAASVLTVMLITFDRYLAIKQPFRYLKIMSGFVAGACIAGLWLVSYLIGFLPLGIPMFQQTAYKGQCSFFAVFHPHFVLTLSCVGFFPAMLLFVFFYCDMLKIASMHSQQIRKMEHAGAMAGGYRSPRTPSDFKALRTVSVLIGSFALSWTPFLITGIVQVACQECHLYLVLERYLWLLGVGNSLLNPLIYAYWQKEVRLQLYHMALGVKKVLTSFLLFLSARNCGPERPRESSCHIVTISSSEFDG
Each line names hits and unclear results; the compound was inactive in the other large screens (follow-up assays come after a bar, where shown). In the library only some 3.5% were active in any assay of this set; here they are far more common.

CCCN(CCC)CCN1C(=O)C2C(C(=O)Nc3ccc(F)c(Cl)c3)C3C=CC2(O3)C1C(=O)NC1CCCC(C)C1C (stereo unspecified)	GPR151 ag 6.9 | GPR151 conf act inactive | GPR119 ag inactive
c1ccc2c(Nc3nc4ncnc(Nc5ccc6c(c5)OCO6)c4[nH]3)nccc2c1	none
COc1ccc(CNC(=O)c2noc(C)c2[N+](=O)[O-])cc1	GPR151 ag 5.0 | GPR151 conf act inactive | GPR119 ag inactive
CC(=O)N1CCc2cc(C(O)CN3CCN(c4ccc([N+](=O)[O-])cc4)CC3)ccc21 (stereo unspecified)	none
Nc1nc(SCc2ccc(F)cc2)nn1CC(=O)Nc1ccccc1F	GPR151 ag 6.3 | GPR151 conf act inactive | GPR119 ag inactive
O=C(Nc1ccc(Oc2ccc(Cl)cc2)cc1)C1CCCN1C(=O)OCc1ccccc1 (stereo unspecified)	GPR151 ag 5.5 | GPR151 conf act inactive | GPR119 ag inactive
COc1ccccc1C(=O)OCC(=O)Nc1ccc(C#N)cc1	GPR151 ag 6.1 | GPR151 conf act inactive | GPR119 ag inactive
Cc1ccc(NC(=O)C2CCN(S(=O)(=O)c3ccc(Cl)s3)CC2)cc1	GPR151 ag 5.9 | GPR151 conf act inactive | GPR119 ag inactive
COc1ccc(C2C(C(=O)Nc3ccccn3)=C(C)Nc3ncnn32)cc1 (stereo unspecified)	none
CSc1nc(N)nc(SCC(=O)Nc2ccc(Cl)cc2)c1C#N	GPR151 ag 11.2 | GPR151 conf act inactive | GPR119 ag inactive
COc1ccccc1/C=C(\C#N)c1nn(CCO)c(N)c1C#N	none
CCCCOc1ccccc1NC(=O)/C=C/c1ccc(-c2ccccc2)cc1	GPR151 ag 5.3 | GPR151 conf act inactive | GPR119 ag inactive
O=C1CC(C(=O)Nc2ccccc2Cl)c2ccccc21 (stereo unspecified)	GPR151 ag 9.4 | GPR151 conf act inactive | GPR119 ag inactive
N#C/C(=C(/O)c1ccc(Br)cc1F)c1nc2ccccc2[nH]1	none
c1ccc(-n2ncc3c(Nc4cccc5c4CCCC5)ncnc32)cc1	none
O=C(N/N=C/C=C/c1ccc([N+](=O)[O-])o1)c1cccc(O)c1	none
O=C(CNC(=S)N(Cc1ccc(F)cc1)C1CCCCC1)NC1CCCC1	none
COCCN1CCN(Cc2nc(NCc3ccc(C)o3)c3ccccc3n2)CC1	GPR151 ag 10.6 | GPR151 conf act inactive | GPR119 ag inactive
CCn1c(=O)cc(SCC(=O)NC(C)C)c2ccccc21	none
Cc1cc(C)c2c(c1)Cc1cc3ccccc3nc1-2	none
COc1cc(CC2(CCC(=O)NCCCn3cccn3)CCC(=O)N2)ccc1F (stereo unspecified)	none
N#Cc1ccccc1COC(=O)c1cccc(S(=O)(=O)N2CCCCCC2)c1	none
COc1ccc(S(=O)(=O)N(C)Cc2ccccc2)cc1C	GPR151 ag 11.2 | GPR151 conf act inactive | GPR119 ag inactive
O=C(COC(=O)c1ccc(F)c(S(=O)(=O)N2CCOCC2)c1)c1ccc(Cl)cc1	none
CCCOc1ccc(N2C(=O)C3C(C2=O)C2(C)CC3(C)CC2=O)cc1 (stereo unspecified)	GPR151 ag 7.8 | GPR151 conf act inactive | GPR119 ag inactive
CCn1c(SCC(=O)N(C)C)nnc1-c1ccco1	none
CN1CCN(C(=O)c2ccc(-c3nc(N)c4ncn(-c5ccccc5)c4n3)cc2)CC1	none
CSc1ccccc1C(=O)Nc1nc(-c2ccc(C#N)cc2)cs1	none
CC1(C)Cc2c(sc3nc(-c4cc5ccccc5o4)n(N)c(=O)c23)CO1	GPR151 ag 6.4 | GPR151 conf act inactive | GPR119 ag inactive
Brc1ccccc1-c1nnc2sc(-c3ccc4c(c3)OCCO4)nn12	GPR151 ag 5.7 | GPR151 conf act inactive | GPR119 ag inactive
COc1cc(/C=C2\N=C(c3ccccc3F)OC2=O)cc(Br)c1OC(C)=O	none
CCOC(=O)c1ccccc1NC(=O)c1cn(-c2ccc(F)cc2F)c(=O)c2ccccc12	GPR151 ag 6.7 | GPR151 conf act inactive | GPR119 ag inactive
O=C(CN1C(=O)c2cccc([N+](=O)[O-])c2C1=O)OCC(=O)c1ccccc1Cl	none
CCOc1ccc(C(=O)N2CCCC(c3ncncc3-c3ccncc3)C2)o1 (stereo unspecified)	none
O=[N+]([O-])c1ccccc1OCCOc1cccc2cccnc12	none
CC(C)(C)C(=O)/C=C(\N)Cc1ccccc1	GPR151 ag 8.1 | GPR151 conf act inactive | GPR119 ag inactive
N#Cc1ccccc1OCC(=O)N=Nc1c(O)[nH]c2ccccc12	GPR151 ag 6.0 | GPR151 conf act inactive | GPR119 ag inactive
O=S(=O)(c1cccc2ccccc12)N1CCN(c2ccc(F)cc2)CC1	GPR151 ag 19 | GPR151 conf act inactive | GPR119 ag inactive
COc1cc(Nc2ncc(C(=O)NCc3ccccc3)s2)cc(OC)c1OC	GPR151 ag 6.1 | GPR151 conf act inactive | GPR119 ag inactive
N#Cc1ccc(S(=O)(=O)NCCc2ccncc2)cc1	GPR151 ag 5.2 | GPR151 conf act inactive | GPR119 ag inactive
Cc1ccc(C(=O)N/C(=C/c2ccco2)C(=O)Nc2ccc(C)cc2C)cc1	GPR151 ag 5.1 | GPR151 conf act inactive | GPR119 ag inactive
Nc1nnc(CC(=O)N/N=C\c2ccc(O)cc2O)s1	none
CC(C)CC(=O)NS(=O)(=O)c1ccc(NC(=O)c2ccccc2Cl)cc1	GPR151 ag 5.1 | GPR151 conf act inactive | GPR119 ag inactive
Cc1oc(-c2ccccc2)nc1C(=O)O	GPR151 ag 5.0 | GPR151 conf act inactive | GPR119 ag inactive
CC(=O)Nc1ccc(-c2cnc3cccc(-c4ccncc4)c3c2)cc1	GPR151 ag 5.0 | GPR151 conf act inactive | GPR119 ag inactive
O=C(CSc1cn(CC(=O)N2CCOCC2)c2ccccc12)NC1CCCC1	GPR151 ag 5.4 | GPR151 conf act inactive | GPR119 ag inactive
CC(C)CC(N=Cc1c(O)c2ccccc2oc1=O)C(=O)O (stereo unspecified)	GPR151 ag 5.5 | GPR151 conf act inactive | GPR119 ag inactive
CCOC(=O)c1c(NC(=O)CSc2ccccn2)sc2c1CCCC2	GPR151 ag 6.8 | GPR151 conf act inactive | GPR119 ag inactive
CCc1ccc(NC(=O)c2ccc(F)c(S(=O)(=O)NCc3ccc(C)cc3)c2)cc1	none
Cc1nn(Cc2ccccc2Cl)c(Cl)c1/C=C/C(=O)OCC#N	GPR151 ag 10.3 | GPR151 conf act inactive | GPR119 ag inactive
O=C(NCCCN1CCCC1=O)c1cc(NCc2ccc3c(c2)OCO3)nc2ccccc12	none
CCOc1cc(C)c(C(C)C)cc1S(=O)(=O)NC1CC(C)(C)NC(C)(C)C1	GPR151 ag 7.9 | GPR151 conf act inactive | GPR119 ag inactive
Nc1cccc(-c2nc3cc(S(=O)(=O)c4ccc5oc(-c6cccc(N)c6)nc5c4)ccc3o2)c1	none
CS(=O)(=O)N(CC(=O)Nc1cccc([N+](=O)[O-])c1)c1ccccc1Br	none
CCCC(=O)N1CCC(C2(CCC(C)C)NC(=O)N(Cc3ccccn3)C2=O)CC1 (stereo unspecified)	none
